Laboratory results: PubChem BioAssay (Tox21)
Inconclusive results are not listed. Unmarked numbers belong to inactive results. The source made the active and inactive calls. Calls follow the shape of the dose curve; as a rule, active = well fitted cell-killing curve with a large enough effect in the repeat runs; inconclusive = weak or mixed curves, or effect the other way; inactive = flat fitted curve, though single readings scatter.

Assay: qHTS RealTime-Glo MT Cell Viability Assay in HepG2 cells - 40 hour (AID 1224870); also: nearly all actives have a fitted effect of over 50% in size
Settings: RealTime-Glo luminescence; series mostly up to 76.8 µM
Excerpt: National Center for Advancing Translational Sciences [NCATS]
NIH Chemical Genomics Center [NCGC]
U.S. Environmental Protection Agency [EPA]
National Institutes of Environmental Health Sciences [NIEHS]
National Toxicology Program [NTP]
U.S. Food and Drug Administration [FDA]
Measure of cell viability is critical in the cell-base assay. Analysis of cell viability is necessary for the characterization of cell responses to cytotoxic drugs and environmental stress. A RealTime-Glo MT Cell Viability Assay to monitor cell viability in real time of continues cell culture during 40 hours of compound treatment was used to screen Tox21 10K library compounds in HepG2 cells. The RealTime-Glo MT Cell Viability Assay is a nonlytic, homogeneous, bioluminescent method to measure cell viability in real time using a simple, plate-based method. The assay involves adding NanoLuc luciferase and a cell-permeant prosubstrate to cells in culture. Viable cells reduce the proprietary prosubstrate to generate a substrate for NanoLuc luciferase. This substrate diffuses from cells into the surrounding culture medium, where it is rapidly used by the NanoLuc Enzyme to produce a luminescent signal. The signal correlates with the number of viable cells, making the assay well suited for cytotoxicity studies.
Tox21 Assay Protocol Summary:
The mixture of HepG2 cell suspension and reagents were dispensed at 600cells/6 ul/well in 1536-well tissue culture treated black solid bottom plates using a Multidrop dispenser. After the assay plates were incubated at a 37 C/5% CO2 incubator for 5 hours, 23 nL of compounds dissolved in DMSO, positive and negative controls was transferred to the assay plate by a pintool work station. The plates were incubated at 37 C for 40 hours. The luminescence intensity were measured at 0h, 8h, 16h, 24h, 32h and 40h time points using ViewLux plate reader during compound treatment.
% is scaled to controls: 0 for no effect and ±100 for the full control effect.

| SMILES | outcome | activity change, negative = cytotoxic |
| --- | --- | --- |
| O=[N+]([O-])c1c(Cl)cc(Cl)cc1Cl | inactive |  |
| CC(C)NC(=O)c1ccc(C=O)cc1 | inactive |  |
| CCC(C)C(=O)OCCc1ccccc1 (stereo not given) | inactive |  |
| Cc1ccc(N)cc1S(=O)(=O)O | inactive |  |
| CC(=O)O[C@@H]1CC2CCC1(C)C2(C)C (stereo not given in full) | inactive |  |
| COC(=O)CCCCC(CCSS/C(CCO)=C(\C)N(C=O)Cc1cnc(C)nc1N)SC(C)=O (stereo not given) | inactive |  |
| CN(C)CCOC(=O)C(c1ccccc1)C1(O)CCCC1 (stereo not given) | inactive |  |
| C=CCCCC | inactive |  |
| O=C(O)[C@H](O)c1ccccc1 | inactive |  |
| Cc1ccc(C(C)NC(=O)[C@@H](NC(=O)OC(C)C)C(C)C)cc1 (stereo not given in full) | inactive |  |
| CCC(=O)CC | inactive |  |
| N#CCC(=O)NN | inactive |  |
| [O]=[Mo](=[O])=[O] |  | -4.78% [at 15.8 µM] |
| CCCCCC(C)O (stereo not given) | inactive |  |
| CCn1cc(C(=O)O)c(=O)c2cnc(N3CCCC3)nc21 |  | 1.51% [at 6.97 µM] |
| Fc1ccccc1 | inactive |  |
| CC(C)[C@H]1CC[C@H](C)C[C@@H]1O | inactive |  |
| CCCCCCCCCCCCCCCCCC#N | inactive |  |
| C=CC/C=C/C | inactive |  |
| CC12CCC(C1)C(C)(C)C2O (stereo not given) | inactive |  |

| SMILES | outcome | activity change, negative = cytotoxic |
| --- | --- | --- |
| CCc1occc(=O)c1O | inactive |  |
| CCCC(CC)c1ccccc1 (stereo not given) | inactive |  |
| Cc1c(N)cccc1Cl | inactive |  |
| CCNC(=O)NCc1cccc(Cl)c1 | inactive |  |
| OCCN1CCOCC1 | inactive |  |
| CCN1CCCC1CN (stereo not given) | inactive |  |
| OC1(c2ccc(Cl)cc2)CCNCC1 | inactive |  |
| C=C(C)[C@@H]1CC=C(C)C(=O)C1 | inactive |  |
| C=CCSSCCC | inactive |  |
| CCCCCCCCCCOC(C)=O | inactive |  |
| CCCCCCCCCOC(=O)CCCCC(=O)OCCCCCCC | inactive |  |
| CC(Oc1cc(Cl)ccc1Cl)C(=O)O (stereo not given) | inactive |  |
| CC1(C)O[C@H]2CC(=O)OC[C@]23[C@H]2CC[C@@]4(C)[C@H](c5ccoc5)OC(=O)[C@H]5O[C@]54[C@]2(C)C(=O)C[C@@H]13 | inactive |  |
| Cn1c(=O)c2[nH]c(Br)nc2n(C)c1=O | inactive |  |
| CC(=O)CCc1ccc(OC(C)=O)cc1 | inactive |  |
| CC(C)c1ccc(C=O)cc1 | inactive |  |
| CC1=C(C(=O)O)N2C(=O)[C@@H](NC(=O)[C@H](N)C3=CCC=CC3)[C@H]2SC1 | inactive |  |
| Cc1cc(C)c(C(=O)O)c(C)c1 | inactive |  |
| CC(=O)Nc1ccc(OC(=O)c2ccccc2OC(C)=O)cc1 | inactive |  |
| CCC(C)C(C)=O (stereo not given) | inactive |  |
